Results filed as inconclusive are left out. The source made the active and inactive calls. The call rests on the fitted dose curve; in most records, active means well fitted cell-killing curve with a large enough effect; inconclusive means small, poorly fitted or top-dose-only effect, or effect the other way; inactive means no such curve, though single readings can be large or run the other way.

A short description of assay [1]: Quantitative High-Throughput drug screen in 47 multiple myeloma cell lines against the NCATS MIPE library collection: OCIMY1_PLB cell viability assay (AID 1918979). Further: nearly all actives have a fitted effect of over 35% in size. Summed up:
(§1)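 500 cells/well; MIPE 4.0 drugs pin-transferred; 48 h, 37C, 5% CO2. CellTiter-Glo, 5 min RT, luminescence. Controls: DMSO 100%, media 0%.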

A short description of assay [2]: Quantitative High-Throughput drug screen in 47 multiple myeloma cell lines against the NCATS MIPE library collection: MM1S_ATCC cell viability assay (AID 1918980). Further: nearly all actives have a fitted effect of over 45% in size. Summed up:
as §1

Assay [3] in a line: Quantitative High-Throughput drug screen in 47 multiple myeloma cell lines against the NCATS MIPE library collection: MM1R_ATCC cell viability assay (AID 1918981). Further: nearly all actives have a fitted effect of over 35% in size. Summed up: as §1
Assay [4] is described as follows: Quantitative High-Throughput drug screen in 47 multiple myeloma cell lines against the NCATS MIPE library collection: KMS28PE_JCRB cell viability assay (AID 1918983). Further: nearly all actives have a fitted effect of over 35% in size. Summed up: as §1
A short description of assay [5]: Quantitative High-Throughput drug screen in 47 multiple myeloma cell lines against the NCATS MIPE library collection: L363_DSMZ cell viability assay (AID 1918984). Further: nearly all actives have a fitted effect of over 40% in size. An outline of the steps: as §1
Assay [6] can be described thus: Quantitative High-Throughput drug screen in 47 multiple myeloma cell lines against the NCATS MIPE library collection: KMS34_JCRB cell viability assay (AID 1918985). Further: nearly all actives have a fitted effect of over 40% in size. Summed up:
as §1

Assay [7] can be described thus: Quantitative High-Throughput drug screen in 47 multiple myeloma cell lines against the NCATS MIPE library collection: OCIMY7_PLB cell viability assay (AID 1918987). Further: nearly all actives have a fitted effect of over 65% in size. Particulars: OCI-MY7 myeloma viability, CellTiter-Glo ATP, 48 h; viability (% of DMSO): at 45.8 µM (top of the series). An outline of the steps:
as §1

Assay [8] in a line: Quantitative High-Throughput drug screen in 47 multiple myeloma cell lines against the NCATS MIPE library collection: OCIMY5_PLB cell viability assay (AID 1918988). Further: nearly all actives have a fitted effect of over 65% in size. Summed up:
as §1

Assay [9] can be described thus: Quantitative High-Throughput drug screen in 47 multiple myeloma cell lines against the NCATS MIPE library collection: LP1_DSMZ cell viability assay (AID 1918982). Further: nearly all actives have a fitted effect of over 35% in size. Summed up: as §1
A short description of assay [10]: Quantitative High-Throughput drug screen in 47 multiple myeloma cell lines against the NCATS MIPE library collection: OPM1_PLB cell viability assay (AID 1918989). Further: nearly all actives have a fitted effect of over 40% in size. Summed up: as §1
Potency means the concentration at half of the fitted maximal effect.

With `CC[C@]1(O)C[C@@H]2CN(CCc3c([nH]c4ccccc34)[C@@](C(=O)OC)(c3cc4c(cc3OC)N(C=O)[C@@H]3C45CCN4CC=C[C@](CC)([C@H]45)[C@@H](OC(C)=O)[C@]3(O)C(=O)OC)C2)C1` (stereo not given in full), the Potency in assay [1] was 26.4 µM (active); in [2], 18.7 µM (active); in [3], 20.9 µM (active); in assay [4] it was 23.5 µM (active); in [6], 23.5 µM (active); in assay [7] it was 9.35 µM (active). Moreover, in assay [8], the Potency is 20.9 µM (active). The Potency result in [5] is “inactive”.

On to `COc1cc2ncnc(-n3nc(-c4ccccn4)nc3N)c2cc1OC`, for which the Potency result in assay [1] and in [9] was “inactive” each time. Besides, the Potency is 20.9 µM (active) in [2]; 18.7 µM (active) in assay [3]; 11.8 µM (active) in [4]; 0.662 µM (active) in assay [5]; 1.66 µM (active) in assay [7]; 5.26 µM (active) in [8]. In assay [10], the Potency was 11.8 µM (active).

Regarding `NS(=O)(=O)c1cccc2c1C(=O)c1cccc(O)c1C2=O`, the Potency in [1] was 1.18 µM (active); in assay [2], 10.5 µM (active); in assay [3], 0.526 µM (active); in [4], 1.18 µM (active); in assay [5], 0.166 µM (active); in [6] it was 0.418 µM (active). Besides, the figures for the Potency in assay [7] and in [10] were 0.118 µM (active) and 0.235 µM (active), respectively.

For the compound `CC(=O)N(C)C1(c2ccccc2)CCN(CCC[C@]2(c3ccc(Cl)c(Cl)c3)CCCN(C(=O)c3ccccc3)C2)CC1`, the Potency in assay [1] was 26.4 µM (active); in assay [2] it was 20.9 µM (active); in assay [3] it was 23.5 µM (active); in assay [9], 26.4 µM (active); in assay [4], 20.9 µM (active); in assay [5] it was 5.9 µM (active). Besides, the Potency in assay [7] is 14.8 µM (active); in [8] it was 18.7 µM (active); in [10], 18.7 µM (active).

Take `Cc1ccc(Nc2cc(-c3cccc(N4C(=O)c5ccccc5C4=O)c3)ncn2)cc1NS(C)(=O)=O`: the Potency entry in assay [1] was “inactive”. The Potency is 20.9 µM (active) in [2]; 23.5 µM (active) in assay [3]; 26.4 µM (active) in assay [9]; 18.7 µM (active) in [5]; 20.9 µM (active) in assay [8]; 23.5 µM (active) in assay [10].

As to `CC=CC[C@@H](C)C(=O)[C@H]1C(=O)N[C@@H](C(C)C)C(=O)N(C)CC(=O)N(C)[C@@H](CC(C)C)C(=O)N[C@@H](C(C)C)C(=O)N(C)[C@@H](CC(C)C)C(=O)N[C@@H](C)C(=O)N[C@H](C)C(=O)N(C)[C@@H](CC(C)C)C(=O)N(C)[C@@H](CC(C)C)C(=O)N(C)[C@@H](C(C)C)C(=O)N1C`, in [1], the Potency entry is “inactive”. In addition, the Potency is 16.6 µM (active) in assay [2], 16.6 µM (active) in assay [7] and 23.5 µM (active) in assay [8].

For `O=C(CCN1CCN(C(=O)OCc2cc(Cl)cc(Cl)c2)CC1)c1ccc2[nH]c(=O)oc2c1`, the Potency result in [1], in [4], in [6] and in [10] was “inactive” each time. Also, the values for the Potency in assay [2] and in assay [3] were 13.2 µM (active) and 18.7 µM (active), respectively.

On to `CC(C)(C)C(=O)Oc1ccc2c(c1)nc(NC(=O)c1cccc([N+](=O)[O-])c1)n2CCCO`, for which the Potency result in assay [1] and in assay [10] was “inactive” each time. Besides, in [2], the Potency was 23.5 µM (active).

For `COc1ccc(-n2c(C)c([N+](=O)[O-])c3ccc(O)cc32)cc1`, the Potency entry in [1], in assay [4] and in assay [10] was “inactive” throughout. For the same compound, the Potency is 0.833 µM (active) in assay [2], 16.6 µM (active) in assay [3] and 14.8 µM (active) in [7].

On to `O=C1NC(=O)C(=Cc2ccc3c(c2)OC(F)(F)O3)S1`, for which the Potency entry in [1] and in [4] was “inactive” throughout. For the same compound, the Potency in assay [2] was 20.9 µM (active); in assay [9], 18.7 µM (active); in assay [10], 7.43 µM (active).

For the compound `CCS(=O)(=O)N1CC(CC#N)(n2cc(-c3ncnc4[nH]ccc34)cn2)C1`, the Potency result in [1] and in [5] was “inactive” throughout. The Potency is 20.9 µM (active) in assay [2], 6.62 µM (active) in assay [6], 8.33 µM (active) in [7] and 20.9 µM (active) in [10].

On to `COc1ccc2c3c1OC1C[C@@H](O)C=C[C@@]31CCN(C)C2` (stereo not given in full), for which the Potency entry in assay [1], in [3], in [4], in [6] and in [10] was “inactive” each time. Further, the Potency in assay [2] is 20.9 µM (active); in assay [7], 4.18 µM (active).

Turning to `C[C@H](NC(=O)c1sccc1OCc1ccc(Cl)cc1)c1ccccc1`, the Potency in assay [1] is 16.6 µM (active); in [2], 18.7 µM (active); in assay [9], 16.6 µM (active); in assay [4], 16.6 µM (active); in [8] it was 16.6 µM (active).

As for `NC(=O)[C@@H](CCC(F)(F)F)N(Cc1ccc(-c2ncon2)cc1F)S(=O)(=O)c1ccc(Cl)cc1`, the Potency entry in assay [1] and in [3] was “inactive” throughout. Also, the Potency in assay [2] was 16.6 µM (active); in assay [8], 23.5 µM (active); in assay [10] it was 20.9 µM (active).

With `COc1cc2c(cc1OC)CN(CCc1ccc(NC(=O)c3cc(OC)c(OC)cc3NC(=O)c3cnc4ccccc4c3)cc1)CC2`, the Potency result in [1], in assay [9], in assay [5] and in assay [6] was “inactive” in each case. In addition, the Potency in [2] is 2.64 µM (active); in assay [7] it was 6.62 µM (active); in assay [10], 14.8 µM (active).

As for `CNC(=O)c1ccccc1Sc1ccc2c(C=Cc3ccccn3)n[nH]c2c1`, the Potency entry in [1] was “inactive”. Further, the Potency in assay [2] is 16.6 µM (active); in assay [9] it was 23.5 µM (active); in [4], 5.26 µM (active); in assay [7] it was 2.64 µM (active); in assay [8], 0.935 µM (active); in assay [10], 18.7 µM (active).

For the compound `O=c1c(-c2ccc(O)cc2)coc2cc(OC3O[C@H](CO)[C@H](O)[C@H](O)[C@H]3O)cc(O)c12` (stereo not given in full), the Potency result in assay [1] was “inactive”. Moreover, the Potency is 4.18 µM (active) in assay [2]; 16.6 µM (active) in assay [3]; 1.48 µM (active) in assay [7]; 1.48 µM (active) in [8]; 7.43 µM (active) in [10].

As for `CCCCCN(C)CCC(O)(P(=O)(O)O)P(=O)(O)O`, the Potency result in assay [1], in assay [2], in assay [9], in [5], in assay [6] and in assay [7] was “inactive” in each case. The Potency result in assay [10] was “inactive”.

With `CC(C)(Cc1ccc2ccccc2c1)NC[C@@H](O)COc1cccc(Cl)c1C#N`, the Potency entry in assay [1], in assay [4] and in assay [6] was “inactive” in each case. For the same compound, the Potency in assay [2] was 16.6 µM (active); in assay [10] it was 6.62 µM (active).

For the origin of these results see PubChem BioAssay (NCATS).
